Shown are actives, neighbours in structure and some others; about 6.5% of the full set was active somewhere.
Vaccinia mCherry: inhibitors of vaccinia virus infection (mCherry reporter signal) | 310,000 tested, 0.63% active | AID 720579 | Potency, µM (titrated, usually from 36.5 µM), for the others: top-dose activity change, negative = inhibition, actives largely listed as inhibitors | Vaccinia virus mCherry reporter infection, fluorescence; calls by dose curve; tested in A549 cells; further: potency means the concentration at half of the fitted maximal effect; nearly all actives have a fitted effect of over 35% in size
Marburg entry inh: inhibitors of Marburg virus binding or cell entry | Marburg virus pseudotyped entry inhibition, cell reporter | Potency, µM (series often up to 37.8 µM), without a hit: at the top dose activity change, negative = inhibition, most hits filed as inhibitors | 300,000 tested, 1.8% active; calls by dose curve; tested in HEK293 cells; further: potency means the concentration at half of the fitted maximal effect
LASV entry inh: blocks Lassa virus binding to or entry into cells; Lassa virus pseudotype entry inhibition, cell reporter; Potency, µM (titrated, usually from 37.9 µM), for inactives: top-dose activity change, negative = inhibition, most hits filed as inhibitors; 300,000 tested, 1.2% active; AID 540256; calls by dose curve; tested in HEK293 cells; further: potency means the concentration at half of the fitted maximal effect; nearly all actives have a fitted effect of over 50% in size
Vaccinia Venus: vaccinia inhibition (Venus reporter). 330,000 tested, 0.46% active. Potency, µM (series often up to 36.5 µM), for the others: at the highest dose activity change, negative = inhibition, actives largely listed as inhibitors. Vaccinia virus Venus reporter expression, fluorescence. AID 720580; calls by dose curve; tested in A549 cells; further: potency means the concentration at half of the fitted maximal effect; nearly all actives have a fitted effect of over 30% in size
HCMV inh: inhibitors of human cytomegalovirus; HFF cells, HCMV-luciferase reporter, 72 h; active compounds read low; activity change, negative = inhibition, % at 57.5 µM; 410,000 tested, 4.5% active; AID 1259415; in the data active means activity change below about -60%; inconclusive means no clear call, values can overlap the other calls; inactive means above about -39%
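Compounds were evaluated in HFFs infected with an HCMV luciferase reporter virus (MOI 1 PFU/cell). Luciferase in lysates collected 72 h post infection served as the replication measure.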
FMDV inh: antivirals against foot and mouth disease virus | FMDV antiviral cell-based qHTS | Potency, µM (doses to about 57.9 µM), inactives show at the highest dose activity change, negative = inhibition, usual class: inhibitors | 410,000 tested, 1.2% active | AID 1159524; calls by dose curve; tested in HEK293T cells; further: read-out not given here; potency means the concentration at half of the fitted maximal effect; nearly all actives have a fitted effect of over 45% in size
Numbers without * were called inactive; i = inactive; ? = inconclusive; · = no result given; ! = not active in a repeat; [ ] = another dose, or the depositor's remark. On the % scale 0 is the no-effect control and ±100 the full control effect.

SMILES	Vaccinia mCherry	Marburg entry inh	LASV entry inh	Vaccinia Venus	HCMV inh	FMDV inh
Cc1cc(C)c(-c2c(N)cc(Br)cc2Br)c(N)c1	13µM*	?	-28%[46.1 µM]	-12%	-27	?
O=C1c2ccccc2C(=O)N1CCSc1nc2ccccc2c(=O)n1CCCN1CCOCC1	i	14%[46.1 µM]	13%	-11%	25	-25%
O=C1Nc2cc(C(=O)NCCN3CCCCCC3)ccc2S/C1=C/c1ccccc1F	?	·	·	13µM*	-24	-21%
O=C(Nc1ccc(NC(=O)c2ccco2)nc1)c1ccco1	i	?	?	-10%	?	-43%
Cc1ccc(C(=O)OCC(=O)Nc2ccccc2)cc1NC(=O)c1ccco1	·	1%	6%	·	-7	23%
O=C(CSc1nc2ccccc2c(=O)[nH]1)N1CCN(S(=O)(=O)c2ccccc2)CC1	·	-10%	1%	·	45	-16%
O=C(NC1CCCC1)C1CCN(c2cnccn2)CC1	-1%	20%[46.1 µM]	3%[46.1 µM]	-16%	-15	10%
CCCC(=O)Nc1nnc([C@H]2C[C@H](O)[C@@H](CO)O2)s1	6%	·	·	-7%	-96*	-8%
COc1cc(NC(=O)c2cc(OC)c(OC)c(OC)c2)cc(-n2cnnn2)c1	i	2%[46.1 µM]	-5%	-11%	27	0%
CCOC(=O)c1c(C)oc2nc(C)nc(N3CCN(c4ccccc4)CC3)c12	-25%	·	-12%[46.1 µM]	-27%	?	28µM*
COC(=O)/C(C#N)=C1\SC=C(C)N1c1ccccc1	·	4%	·	·	·	·
COC(=O)c1ccccc1NC(=S)N(Cc1ccc2c(c1)OCO2)Cc1cc2ccc(C)cc2[nH]c1=O	-22%	?	-31%	-24%	?	-14%
O=C(C[C@H]1C[C@H](C(=O)N2CCOCC2)[C@@]2(CCC3CCCC3)c3[nH]c4cc(-c5ccco5)ccc4c3CCN2C1=O)NCCCn1ccnc1	-29%	·	·	10µM*	-90*	-10%
CC1(C)Cc2c(C#N)c(N3CCN(C(=O)c4ccco4)CC3)nc(Cc3ccccc3)c2CO1	i	?	-30%	-13%	-36	40µM*
CC(C)CNC(=S)N1CCC(C(=O)c2ccc3c(c2)OCCO3)CC1	·	·	·	·	-63*	-13%
COc1cccc(-n2nnc3c(=O)n(Cc4ccc(C)cc4)cnc32)c1	·	?	4.1µM*	·	34	0%
CCc1cc(=O)oc2cc(C)cc(OC(C)C(=O)NCc3cccnc3)c12 (stereo not given)	-13%[7.34 µM]	·	·	-5%[7.34 µM]	0	-7%
CCc1nc2ccccc2c(C(=O)OCC(=O)Nc2ccc(S(=O)(=O)N3CCOCC3)cc2)c1C	?	?	?	?	-32	?
Cc1ccc(F)cc1NC(=O)c1ccc(Cn2nc(N3CCN(c4ccccc4)CC3)ccc2=O)o1	?	·	?	?	-73*	35µM*
CN(c1ccc(C(=O)Nc2ccc(S(=O)(=O)N3CCCC3)cc2)cc1)S(C)(=O)=O	-27%	?	?	-26%	-98*	?
CCOC(=O)[C@]12C[C@@H]3CCN(C(=O)N(C(C)=O)[C@@H]1c1ccccc1)[C@@H]32	·	-9%[14.2 µM]	·	·	·	·
O=C(C(=Cc1ccccc1)CN1CCCCC1)c1ccccc1	-27%	?	3.5µM*	?	-76*	3.5µM*
CC1CCN(S(=O)(=O)c2ccc(NC(=O)c3ccccc3F)cc2)CC1	-14%	-26%[46.1 µM]	·	-11%	-62*	-27%
CCOC(=O)c1ccc(N=c2sc(C(=O)OC)cc(=O)n2CCCN2CCOCC2)cc1	-2%	-4%	·	15%	79	16µM*
Cc1oc2c(c1C(=O)c1ccc(Cl)cc1)C(=O)C(=O)c1ccccc1-2	-5%	-22%	-27%	0%	?	?
SMILES	Vaccinia mCherry	Marburg entry inh	LASV entry inh	Vaccinia Venus	HCMV inh	FMDV inh
OCC1OC(n2cnc3c(NO)ncnc32)C(O)C1O (stereo not given)	39%	·	·	7%	·	·
Cc1ccc(C(=O)Nc2ccc3nc(SCC(=O)N4CCCc5ccccc54)sc3c2)cc1	-29%	-29%[46.1 µM]	-15%[46.1 µM]	-23%	78	-16%
Cc1ccc(O)c(C(=O)C=Cc2ccccc2)c1	-3%	?	7%[46.1 µM]	-6%	8	35µM*
Cc1nc2nc(-c3ccc(F)cc3)cn2nc1C	-14%	·	·	-8%	205	-26%
Cc1ccc(OCCCN2CCC(C(O)(c3ccccc3)c3ccccc3)CC2)cc1	?	·	·	?	-18	-27%
Cc1ccc(CNS(=O)(=O)c2cc(C(=O)Nc3ccc(C(C)C)cc3)ccc2F)cc1	-17%	·	-18%[46.1 µM]	-28%	-5	-17%
O=C(NCCCCc1ccccc1)c1nn(-c2ccccc2F)nc1CO	-7%	-2%[46.1 µM]	-3%[46.1 µM]	-6%	-20	0%
C[C@H]1CCC[C@H](O)CCCCCc2cc(O)cc(O)c2C(=O)O1	-23%	-1%	·	?	-98*	11µM*
Cc1ccc(C(=O)N2CCN(c3ccc(F)cc3)CC2)cc1NC(=O)c1nsc2ccccc12	-19%	·	15%[46.1 µM]	-16%	29	0%
CCOc1ccccc1NC(=O)c1ccc(F)c(S(=O)(=O)NCc2ccc3c(c2)OCO3)c1	-16%	·	-17%[46.1 µM]	-7%	?	12%
COc1ccccc1OC(C)C(=O)N1CCN(CCc2ccccn2)CC1 (stereo not given)	0%	1%[46.1 µM]	25%[46.1 µM]	13%	12	2%
Clc1ccc(/C=C/c2ncc[nH]2)c(Cl)c1	·	·	·	·	110	54%
Cc1cc(S(=O)(=O)Nc2ccc(C(=O)NCC3(N4CCCCC4)CCCCC3)cc2)ccc1F	-14%	11µM*	?	-5%	-5	-23%
CCCN(CCC)CCCNC(=O)c1cc2c(=O)n(CC)c3ccccc3c2s1	-14%	10µM*	?	-14%	159	14%
O=C(CCS(=O)(=O)c1ccccc1)Nc1nnc(-c2ccco2)o1	11µM*	2%[46.1 µM]	2%[46.1 µM]	?	44	0%
CC(C)(C)C(=O)Nc1c(C(=O)N2CCN(c3ccc(F)cc3)CC2)oc2ccccc12	-11%	·	20%[46.1 µM]	-15%	-82*	22%
O=C(Nc1ccc2c(c1)OCCO2)c1ccccc1	-11%	?	?	-11%	·	-39%
O=C(NC(Nc1nc2ccc([N+](=O)[O-])cc2s1)(C(F)(F)F)C(F)(F)F)c1cccnc1	·	?	?	·	-102*	2.8µM*
O=C(c1ccco1)N1CCN(c2ncnc3scc(-c4cccs4)c23)CC1	·	-8%	?	·	?	22µM*
Cc1nc2c(OCc3ccc(OC(F)F)cc3)cccn2c1N(C)C(=O)CCC1CCCC1	-3%	·	·	-15%	-23	25µM*
COc1ccc2c(c1)OC(C)CN(CCC(=O)NCC1OCCc3ccccc31)C2 (stereo not given)	-15%	·	·	-7%	·	-5%
